According to PubChem BioAssay (NCI):
Compounds without any hit were thinned out: in the full panel of roughly 83,000, 20% have a hit.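 The test compound was applied at a single concentration to cells in 96-well plates for 48 hours, and percent growth was recorded.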 Values without a mark were called inactive. Active and inactive are the calls of the source. Rule for the calls: active = growth percent below 10; inactive = the rest.

Legend:
Test in all cases: NCI-60 one-dose screen, 48 h (100 = growth as untreated, 0 = no growth, -100 = all killed)
Settings in all cases: 10 µM
[1] = tested on: HT29 colon
[2] = tested on: SNB-75 CNS
[3] = tested on: SNB-19 CNS
[4] = tested on: U251 CNS
[5] = tested on: PC-3 prostate
[6] = tested on: SK-MEL-5 melanoma
[7] = tested on: UACC-62 melanoma
[8] = tested on: LOX IMVI melanoma
[9] = tested on: SK-MEL-28 melanoma
[10] = tested on: SK-MEL-2 melanoma
[11] = tested on: EKVX NSCLC
[12] = tested on: SN12C renal
[13] = tested on: UO-31 renal
[14] = tested on: TK-10 renal
[15] = tested on: ACHN renal
[16] = tested on: CAKI-1 renal
[17] = tested on: A498 renal
[18] = tested on: CCRF-CEM leukemia
[19] = tested on: MOLT-4 leukemia
[20] = tested on: SR leukemia

Structure (SMILES) | growth [1] | growth [2] | growth [3] | growth [4] | growth [5] | growth [6] | growth [7] | growth [8] | growth [9] | growth [10] | growth [11] | growth [12] | growth [13] | growth [14] | growth [15] | growth [16] | growth [17] | growth [18] | growth [19] | growth [20]
CC(=O)c1cc(Br)ccc1O | 116% | 106% | 109% | 108% | 93.5% | 104% | 104% | 103% | 105% | 106% | 107% | 120% | 98.7% | 111% | 105% | 111% | 106% | 103% | 101% | 102%
CCCCCCCCCCCCCCCCN(C(C)c1ccccc1)S(=O)(=O)c1ccc(OC)c(N)c1 (stereo not drawn) | 100% | 91.5% | 120% | 100% | 101% | 109% | 103% | 91.7% | 109% | 120% | 114% | 118% | 89.2% | 122% | 106% | 96.5% | 123% | 97.5% | 98.8% | 94.2%
Nc1ccc2cc(S(=O)(=O)O)cc(O)c2c1N=Nc1ccc(F)cc1 | 107% | 123% | 104% | 115% | 91.5% | 108% | 96% | 93.5% | 132% | 101% | 107% | 112% | 51.3% | 123% | 99.7% | 108% | 129% | 106% | 99.8% | 
CCCCN(CCCC)CCCCCCCCC(O)c1cc2ccccc2c2ccccc12 (stereo not drawn) | 32.9% | 61.8% | 67.9% | 49.3% | 45.2% | 70% | 61.8% | 49.2% | 79.6% | 84.7% | 60.4% | 64.9% | 52.3% | 79% | 59.9% | 71.9% | 46% | 37.4% | 39% | 37.6%
COc1ccc2c(c1)sc1nc(-c3ccccc3)c(-c3ccc(O)c(OC)c3)n12 | 21.5% | 77.6% | 80.4% | 41.7% | 82.3% | 55.5% | 66.2% | 61.5% | 73.6% | 49.8% | 88.4% | 96.3% | 99.8% | 120% | 101% | 77.5% | 76.6% | 78.1% | 71.2% | 17.2%
CC(=O)/C(=C/c1ccccc1)C(=O)CC(C)C | 74.4% | 91.4% | 106% | 63.6% | 83.7% | 88.1% | 92.4% | -23% (active) | 95.6% | 109% | 99.6% | 108% | 83.1% | 84.2% | 84.7% | 100% | 96.1% | 9% (active) | 34.1% | 1.48% (active)
Oc1[nH]c2ccc(Cl)cc2c1/C=c1/ccc2c(c1)N=C(c1cc(F)cc(F)c1)N=2 | 22.7% | 11% | 77% | 73.9% | 62.6% | 35.5% | 44.8% | 47.2% | 65.4% | 54.8% | 88.8% | 86.3% | 75.2% | 100% | 67.3% | 58.6% | 72.5% | 16.6% | 12.8% | 13.9%
CC(C)=CCc1ccc(O)c(=O)cc1C(C)C | 28.5% | 12.7% | 41% | 15.5% | 43.7% | -17.2% (active) | 14.3% | 22% | 34.5% | 17.2% | 13.8% | 25% | -10.4% (active) | 18.3% | 24.8% | -8.29% (active) | 52.6% | 9.68% (active) | 8.5% (active) | 5.25% (active)
CCN(CC)CCSCCCNc1c2ccc(Cl)cc2nc2ccc(OC)cc12 | -58.1% (active) | -97.8% (active) | -38.4% (active) | -70.6% (active) | -30.3% (active) | -99.1% (active) | -72.9% (active) | -80% (active) | -67% (active) | -77.5% (active) | -20.2% (active) | -32% (active) | -29.1% (active) | -4.3% (active) | -78.3% (active) | -22.8% (active) | -77.7% (active) | -20.4% (active) | -19.9% (active) | -19.8% (active)
Cc1occc1-c1nnc(SCC(=O)c2ccc(NC(=O)CC(C)C)cc2)o1 | 113% | 111% | 95.8% | 105% | 100% | 94.9% | 104% | 105% | 123% | 90.8% | 103% | 107% | 93.7% | 123% | 109% | 84.1% | 118% | 93.4% | 100% | 7.85% (active)
CC1CN(Cc2ccccc2)C(=O)NC1=O (stereo not drawn) | 109% | 106% | 92% | 108% | 92.7% | 106% | 96% | 103% | 114% | 102% | 121% | 91.1% | 85.7% | 104% | 109% | 116% | 121% | 103% | 94.2% | 101%
N=c1c2c(-c3ccccc3)c(-c3ccccc3)n(Cc3ccccc3)c2ncn1CCCO | 0.266% (active) | 39.7% | 48.3% | 24.5% | 33.8% | -4.56% (active) | 44.2% | 13% | 49.8% | 47% | 36.5% | 40.3% | -0.199% (active) | 35.4% | 26.1% | 13.9% | 17.6% | 28.9% | -10.9% (active) | -33.5% (active)
CCCCCC(=O)c1ccc(OCCCN2CCN(C(=O)OCC)CC2)cc1 | 102% | 102% | 95.9% | 98.2% | 78.7% | 63.7% | 87% | 81.7% | 98.3% | 85.5% | 83.4% | 94.8% | 77.4% | 101% | 96.1% | 95.2% | 95.5% | 21.1% | 78.6% | 84.4%
COc1ccc2c(c1)sc1nc(-c3ccccc3)c(-c3cccnc3)n12 | 91.5% | 95.5% | 103% | 96.2% | 88.9% | 77.7% | 82.7% | 91.4% | 110% | 120% | 83% | 98.2% | 95.2% | 116% | 97.7% | 81.2% | 58.4% | 93.1% | 86.6% | 86.6%
c1ccc2c(c1)oc1c3c(ccc12)NCCC3 | 95.1% | 97.1% | 108% | 90.7% | 91.5% | 94.1% | 84.2% | 96.6% | 107% | 97.5% | 59.5% | 87.4% | 65.9% | 135% | 101% | 97.4% | 77.3% | 96% | 97.5% | 
